The supplement of paper PMC7156485
Values without a mark were called inactive.

test system: TDF; assay: H1.0 immunofluorescence intensity relative to DMSO (% of DMSO); higher = stronger H1.0 induction, active = 120 or more; details: concentration: 10 µM; 24 h
How it was run: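 In 384-well plates holding 800 HCC1569 or TDF cells per well in RPMI with 10% FBS, compounds were tested at 10 µM for 24 h at 37 °C in triplicate. Fixation used 3.7% formaldehyde. Staining used a rabbit anti-H1.0 antibody with an AlexaFluor 647 secondary, plus DAPI. Each value, H1.0 nuclear intensity or cell number, is a median of replicates shown as percent of the plate control, and HCC1569 values were smoothed for positional effects.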
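Further: TDF is a line of transformed human dermal fibroblasts of mesenchymal origin.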

Row | SMILES | H1.0 immunofluorescence intensity
1 | CCCNC(C)C(=O)Nc1ccccc1C.Cl (stereo unspecified) [Prilocaine hydrochloride] | 86.9
2 | Cc1ccc(OCC(O)C(C)NC(C)C)c2c1CCC2.Cl (stereo unspecified) [ICI 118,551 hydrochloride] | 96.9
3 | FC(F)(F)c1cc(NC(=S)Nc2ccc(Br)cc2-c2nn[nH]n2)cc(C(F)(F)F)c1 | 90.2
4 | CCOC(=O)c1c(C)[nH]c(C=C2C(=O)Nc3ccccc32)c1C [VEGF Receptor 2 Kinase Inhibitor I] | 94.2
5 | O=C([O-])c1cc2cc(Cc3cccnc3)ccc2o1.[Na+] [Furegrelate sodium] | 88.5
6 | Nc1c(Br)cc(Br)cc1CNC1CCC(O)CC1 (stereo unspecified) [Ambroxol] | 100
7 | CCCCCC(O)C=CC1C(O)CC(O)C1CC=CCCCC(=O)O (stereo not drawn) [8-Epi-prostaglandin F2a] | 96.2
8 | CCCCCCCCCCCCCC=CC(O)C(CO)NC(=O)CCCCCCCCCCCCCCC (stereo unspecified) [C16 Ceramide] | 102
9 | CN1C(C)(C)CCCC1(C)C.O=C(O)C(O)C(O)C(=O)O [Pempidine tartrate] | 99.5
10 | CS(=O)(=O)O.N=C(N)SCCc1ccc(OCc2ccc([N+](=O)[O-])cc2)cc1 | 125 (active)
11 | CCCCCCCCCCCCCCCC(=O)NC(CN1CCOCC1)C(O)c1ccccc1 (racemic) | 97.6
12 | COc1ccc(C=Cc2cc(OC)cc(=O)o2)cc1 [Yangonin] | 104
13 | Cl.Oc1ccc(Nc2nc(-c3ccc(Cl)cc3)cs2)cc1 [Sphingosine Kinase Inhibitor] | 110
14 | CC(C)NCC(O)c1ccc2ccccc2c1.Cl (stereo unspecified) [Pronethalol.HCl] | 86.6
15 | Cc1[nH]c2ccccc2c1CCNC(=O)c1cccs1 [N-[2-(2-methyl-1H-indol-3-yl)ethyl]-2-thiophenecarboxamide] | 97.1
16 | OCC1NC(CO)C(O)C1O [(2R,5R)-Bis(hydroxymethyl)-(3R,4R)-dihydroxypyrrolidine] | 91.3

Row | SMILES | H1.0 immunofluorescence intensity
17 | NC(=O)c1ncn(C2OC(CO)C(O)C2O)c1O (stereo unspecified) [Mizoribine] | 91.2
18 | CC1OC(Oc2c(-c3ccc(O)c(O)c3)oc3cc(O)cc(O)c3c2=O)C(O)C(O)C1O (stereo unspecified) [Quercitrin] | 101
19 | CCCN(CCC)C(=O)C(CCC(=O)O)NC(=O)c1ccccc1 (stereo unspecified) [Proglumide] | 88.6
20 | Cn1cnc2cc3c(Nc4cccc(Br)c4)ncnc3cc21 | 79.6
21 | O=c1[nH]c2cc(C(F)(F)F)ccc2n1-c1cc(C(F)(F)F)ccc1O | 96.6
22 | O=c1cc(-c2ccc(O)cc2)oc2cc(O)c(C3OC(CO)C(O)C(O)C3O)c(O)c12 (stereo unspecified) [Isovitexin] | 94.3
23 | CN(c1ccccc1CNc1nc(Nc2ccc3c(c2)CC(=O)N3)ncc1C(F)(F)F)S(C)(=O)=O | 113
24 | Cc1ccc(F)c(NC(=O)Nc2ccc(-c3cccc4[nH]nc(N)c34)cc2)c1 | 101
25 | COc1cc2ncn(-c3cc(OCc4ccc(S(C)(=O)=O)cc4)c(C(N)=O)s3)c2cc1OC [Polo-like Kinase Inhibitor I] | 92.8
26 | CN(C)CCC(c1ccc(Br)cc1)c1ccccn1.O=C(O)C=CC(=O)O (single isomer, unassigned; (+)) [(+)-Brompheniramine maleate] | 113
27 | CC1(NC(=O)CBr)CCC(C(C)(C)NCC(O)COc2cccc3[nH]ccc23)CC1 (racemic) | 93.2
28 | CC1=C(C)C(=O)C(CCCCC#CCCCC#CCO)=C(C)C1=O [Docebenone] | 103
29 | COc1ccc(Cl)cc1C(=O)NCCc1ccc(S(=O)(=O)NC(=O)NC2CCCCC2)cc1 [Glibenclamide] | 93.9
30 | CC#CC1(O)CCC2C3CCC4=CC(=O)CCC4=C3C(c3ccc(N(C)C)cc3)CC21C (stereo unspecified) [Mifepristone] | 96.8
31 | CC1(C)CCCC2(C)C1CCC1(C)OC(=O)CC12 [(3aR)-(+)-Sclaerolide] | 92.9
